About 79,000 compounds went through this panel and 15% of them were active in at least one assay; those are over-represented in the sample as a whole. Active and inactive are the calls of the source. Cut-off read from the data, not from the text of the source: active = growth inhibition above about 70%; inactive = the rest.
Test: NCI Yeast Anticancer Drug Screen. Data for the CLN2oe strain (AID 163);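 note: 0% = growth of vehicle-only control cultures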
Conditions: S. cerevisiae CLN2oe strain, active compounds read high
Description: Growth inhibition of yeast strains with defined genetic alterations is measured as a screen for potential anti-cancer activity. Selected strains with alterations in DNA damage repair or cell cycle control were exposed to compounds and growth inhibition was measured relative to vehicle treated controls. The strain used in this assay is CLN2oe

Measured: growth inhibition

CCn1c(O)c(C=Nc2ccccc2)s/c1=N/Nc1nc(-c2ccccc2)cs1
inactive: at 1.2 µM -6% | at 3.7 µM -11% | at 11.0 µM -7% | at 33.0 µM -9% | at 100.0 µM 17%

O=C(/C=C(/c1ccccc1)N1CCCCC1)c1ccccc1
inactive: at 1.2 µM -6% | at 3.7 µM -7% | at 11.0 µM -3% | at 33.0 µM -4%
active: at 100.0 µM 97%

CC(C)c1ccc(NC(=S)NC(=O)c2ccccc2)cc1
inactive: at 1.2 µM -21% | at 3.7 µM -21% | at 11.0 µM -2% | at 33.0 µM 56% | at 100.0 µM 51%

CN(C)N=Nc1ccccc1C(=O)NC#N
inactive: at 1.2 µM 23% | at 3.7 µM 22%
active: at 11.0 µM 98% | at 33.0 µM 99% | at 100.0 µM 99%

CN1CCN(C(=O)/C=C/C(=O)c2ccccc2)CC1
inactive: at 1.2 µM 3% | at 3.7 µM 6% | at 11.0 µM 15% | at 33.0 µM 36%
active: at 100.0 µM 76%

CCCOC(=O)C(F)C(Br)C(=O)OCCC (stereo not given)
inactive: at 1.2 µM 48%
active: at 3.7 µM 87% | at 11.0 µM 97% | at 33.0 µM 97% | at 100.0 µM 98%

CC(C)CCCC(C)C1CCC2C3CCC4=CC(=O)/C(=C\O)CC4(C)C3CCC12C (stereo not given)
inactive: at 1.2 µM -3% | at 3.7 µM -5% | at 11.0 µM -10% | at 33.0 µM -18% | at 100.0 µM 2%

CCCCCOC(=S)SC(=O)OCC
inactive: at 1.2 µM -7% | at 3.7 µM -6% | at 11.0 µM -7% | at 33.0 µM 1% | at 100.0 µM 30%

— PubChem BioAssay (NCI)
